Screen size: about 76,000 compounds; about 1,200 (1.6%) were called active. Not shown: some 4% with an inconclusive outcome. This is one part of a sample in which actives are shown more often than they occur. A number with no mark means an inactive call. Calls follow the shape of the full dose curve.
The molecules below were run against Atrial natriuretic peptide receptor 1 (Homo sapiens) (UniProt P16066) (assay: Natriuretic polypeptide receptor (hNpr1) antagonism - Primary qHTS). Conditions: HEK293 hNpr1 GloSensor cGMP, ANP-stimulated luminescence; series mostly up to 46.3 µM; activity change, negative = inhibition: at the top concentration.
Summary of the method: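 HEK293 cells stably expressing human Npr1 and cGMP GloSensor pGS-40F, loaded 2 h with 2% GloSensor reagent, given compound 30 min at room temperature. Luminescence read before and 20 min after 0.1 nM hNppA.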
% is scaled to controls: 0 for no effect and ±100 for the full control effect; potency is read from the fitted curve at half-maximal effect.
Also: nearly all actives have a fitted effect of over 60% in size.

Sequence of Atrial natriuretic peptide receptor 1 (Homo sapiens) (P16066 whole entry, looked up): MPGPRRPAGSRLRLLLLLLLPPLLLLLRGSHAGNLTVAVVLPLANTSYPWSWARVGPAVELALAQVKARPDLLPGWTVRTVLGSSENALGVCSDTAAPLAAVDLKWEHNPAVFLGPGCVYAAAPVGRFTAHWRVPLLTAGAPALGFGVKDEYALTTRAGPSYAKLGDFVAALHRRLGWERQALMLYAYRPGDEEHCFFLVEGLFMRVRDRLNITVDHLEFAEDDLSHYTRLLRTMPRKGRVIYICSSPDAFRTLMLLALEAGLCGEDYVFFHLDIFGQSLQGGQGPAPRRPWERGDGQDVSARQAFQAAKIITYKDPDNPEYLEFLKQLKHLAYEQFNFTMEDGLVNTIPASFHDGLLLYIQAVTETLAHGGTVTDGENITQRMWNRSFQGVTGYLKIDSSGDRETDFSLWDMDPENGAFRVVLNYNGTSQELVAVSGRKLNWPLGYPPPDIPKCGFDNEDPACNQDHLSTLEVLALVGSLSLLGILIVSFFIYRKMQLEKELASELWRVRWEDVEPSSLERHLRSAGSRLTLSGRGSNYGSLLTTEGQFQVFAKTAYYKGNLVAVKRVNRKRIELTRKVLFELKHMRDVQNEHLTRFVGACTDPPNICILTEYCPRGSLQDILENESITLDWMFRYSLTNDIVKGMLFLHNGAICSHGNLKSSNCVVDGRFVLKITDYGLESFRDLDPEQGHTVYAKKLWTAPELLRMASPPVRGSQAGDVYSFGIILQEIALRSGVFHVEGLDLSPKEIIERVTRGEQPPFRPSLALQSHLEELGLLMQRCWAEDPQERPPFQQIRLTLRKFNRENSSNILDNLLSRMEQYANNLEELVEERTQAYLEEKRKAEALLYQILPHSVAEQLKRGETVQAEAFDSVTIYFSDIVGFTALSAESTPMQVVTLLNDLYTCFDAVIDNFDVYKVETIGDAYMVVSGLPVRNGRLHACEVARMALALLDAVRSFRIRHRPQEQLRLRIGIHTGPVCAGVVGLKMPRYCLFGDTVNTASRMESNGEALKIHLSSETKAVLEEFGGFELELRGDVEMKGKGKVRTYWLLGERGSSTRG

| SMILES | activity change, negative = inhibition | Potency |
| --- | --- | --- |
| CN(Cc1csc(-c2ccccc2)n1)c1cc(C2CC(O)C2)nc(N)n1 (centres undefined) | – | 2.51 µM (active) |
| O=C(c1ccoc1)N1CCCC(c2nc(CCOCC3CCCC3)no2)C1 (centres undefined) | -3.27% | – |
| Cc1ccc(-c2nnc(C3CN(C(=O)CCc4ccccc4)CC34CCOCC4)o2)cc1 (centres undefined) | -0.877% | – |
| CCCNc1cc(N2CCC(CCC(=O)Nc3ccc(C)cc3)CC2)ncn1 | -25.4% | – |
| Cc1c[nH]c(CN2CCCC(CCc3ccc(F)cc3F)C2)c(C)c1=O (centres undefined) | – | 2.51 µM (active) |
| COc1cccc(C(=O)N2CCC(Cc3nc(-c4cnccn4)no3)CC2)c1 | 5.25% | – |
| CC(C)c1cc(C2CCCN2CCC(=O)Nc2ccc(C(N)=O)cc2)no1 (centres undefined) | -2.82% | – |
| Cc1cc(CNC(=O)c2ccc(-c3ccccc3Cl)o2)n(C)n1 | – | 11.2 µM (active) |
| Cc1cc(F)ccc1NC(=O)CCC1CCCN(C(=O)c2ccc(Cl)s2)C1 (centres undefined) | -23% | – |
| Cc1ccc(C(=O)N2CCN(c3cc(-c4ccc(Cl)cc4)[nH]n3)CC2)c(C)c1 | – | 6.31 µM (active) |
| CC(=O)N1CCC(NC[C@H]2O[C@H](Cc3cc(-c4cccc(O)c4)on3)CC[C@@H]2O)CC1 | – | 25.1 µM (active) |
| CCCC(C)C(=O)N1CCCN(C)c2ccccc21 (centres undefined) | -13.8% | – |
| COc1ccc(C(=O)N2CCCC(Cc3nc(C4CCOCC4)no3)C2)cc1 (centres undefined) | -11.9% | – |
| O=C(C1CC1)N1CCCC(c2noc(COc3ccccc3F)n2)C1 (centres undefined) | 2.7% | – |
| COCC1CN(C2CCC2)CC12CCN(C(=O)CCc1ccccc1)CC2 (centres undefined) | -29.6% | – |
| O=C(C[C@@H]1CCNC[C@@H]1Cc1cc(CC2CCCCC2)on1)N1CCOCC1 | -1% [at 70.6 µM] | – |
| Cc1noc(C)c1C(=O)N1CCCC(CCc2ccc(F)cc2F)C1 (centres undefined) | -5.53% | – |
| O=C(c1ccoc1)N1CCN(c2cc(-c3ccc(Cl)cc3)[nH]n2)CC1 | 0% | – |
| Cc1cc(C)c(CNC(=O)c2nc(-c3cccc(CO)c3)cc3c2ccn3C)c(=O)[nH]1 | 5.49% [at 70.6 µM] | – |
| COc1ccc(CN2C(=O)CO[C@H]3CN(Cc4cccnc4)C[C@H]32)cc1 | 9.88% [at 70.6 µM] | – |
| COc1ccc(-c2cc(N3CCN(C(=O)c4cc(OC)cc(OC)c4)CC3)n[nH]2)cc1 | -13.1% | – |
| COc1ccc(CNC(=O)CN2C(=O)NC3(CCC(C(C)(C)C)CC3)C2=O)cc1OC (centres undefined) | 5.07% | – |
| CN(C)C(=O)c1n[nH]c2c1CN(C(=O)c1cccc(C(F)(F)F)c1)CC2 | 3.83% | – |
| O=C(Nc1ccc2c(c1)CCC2)c1cc2c(s1)CN(C1CC1)C2 | – | 11.2 µM (active) |
| Cc1ccc2c(c1)nc1n2[C@@H](CNC(=O)c2ccccc2)COC1 | 4.31% [at 70.6 µM] | – |
| Cc1cccc(CN2CCCCCCNC(=O)[C@@H]3CCC[C@@H]32)c1 | -14% | – |
| COc1ccc(-c2onc(C)c2C(=O)NCCC(c2ccccc2)c2ccccc2)cc1 | -19.3% | – |

| SMILES | activity change, negative = inhibition | Potency |
| --- | --- | --- |
| O=C(c1ccoc1)N1CCN(C(=O)c2nnn3c2COC(c2ccc(Cl)cc2)C3)CC1 (centres undefined) | -24.7% | – |
| O=C(c1ccccc1)N1CCC(C(=O)N2CCC(Cc3nc(-c4ccc(F)cc4)no3)CC2)CC1 | – | 11.2 µM (active) |
| COc1ccc(-c2cc(N3CCCN(C(=O)c4ccc(C)cc4)CC3)n[nH]2)cc1 | 3.59% | – |
| O=C(NCC1CC1)C1Cn2cccc2C(=O)N1Cc1cccnc1 (centres undefined) | 2.95% | – |
| O=C(c1ccccc1)N1CCNc2cnc(Nc3cccc(C(F)(F)F)c3)nc2C1 | – | 20 µM (active) |
| CC(C)c1noc(-c2cn(C3CCN(C(=O)COc4ccccc4)C3)nn2)n1 (centres undefined) | 0% | – |
| O=C(Cc1cccnc1)N1CCCC(c2nc(CCOCC3CCCC3)no2)C1 (centres undefined) | 0.532% | – |
| COc1ccc(CN2C(=O)CO[C@H]3CN(C(=O)C4CC4)C[C@H]32)cc1 | 2.94% [at 70.6 µM] | – |
| C=C(C)CN(CC)C(=O)c1c(C)oc2c1CN(Cc1cccc(F)c1)CC2 | 0.0659% | – |
| COCCC(=O)N1CCC2(CC1)CC(C(=O)N1CCOCC1)N(C)C2 (centres undefined) | -0.444% | – |
| CCn1c2c(c(=O)n1-c1ccccc1)CCN(C(=O)COc1ccccc1)C2 | -0.0947% [at 70.6 µM] | – |
| COc1ccc(-c2noc(CC3CCN(C(=O)CC4CCCCC4)CC3)n2)cc1 | – | 6.31 µM (active) |
| COc1ccc(-c2cn3c(n2)CO[C@@H](CNCc2ccc(F)c(F)c2)C3)cc1 | -22.7% [at 70.6 µM] | – |
| O=c1[nH]c(C2CCCN(Cc3ccc(-c4ccsc4)cc3)C2)nc2ccc(F)cc12 (centres undefined) | -27.1% | – |
| CC(C)c1cc(C(=O)N2CCC(n3cc(-c4ccccn4)nn3)CC2)n(C)n1 | – | 10 µM (active) |
| COc1ccccc1C(=O)N1CCCC(n2cc(-c3nc(-c4ccccc4)no3)nn2)C1 (centres undefined) | – | 4.47 µM (active) |
| CC1(C(=O)NCc2ccc3c(c2)OCO3)CCc2cnc(NCc3ccccc3)nc21 (centres undefined) | – | 35.5 µM (active) |
| Cc1ccc2nc3n(c2c1)[C@@H](CNC(=O)COc1ccccc1)COC3 | -25.6% [at 70.6 µM] | – |
| COc1ncccc1Nc1cnc2ccc(N3CCOCC3)nn12 | -10.5% [at 70.6 µM] | – |
| COc1ccc2nc3n(c2c1)[C@@H](CNC1CCCCC1)COC3 | -15.1% [at 70.6 µM] | – |
| CCN(CC)C(=O)[C@@H]1CCC[C@@H](NC2CCC2)CN(C)C(=O)C1 | 0.442% [at 70.6 µM] | – |
| CCNc1cc(N2CCC(CCC(=O)N3CCc4ccccc4C3)CC2)ncn1 | – | 11.2 µM (active) |
| O=C1N(Cc2ccc(F)cc2)C[C@H]2CN(Cc3ccncc3F)CCN12 | -5.47% [at 70.6 µM] | – |
| COc1ccc(C2Cn3nnc(C(=O)N4CCC(C(=O)NCc5ccc(C)cc5)CC4)c3CO2)cc1 (centres undefined) | -10.2% | – |
| O=C(c1cccc2[nH]ccc12)N1CCC2(CC1)N=C(c1cccc(Br)c1)NO2 | -19.9% | – |
| O=C(Cc1ccc(F)cc1)NC1CCN(c2cc(-c3ccc(Cl)cc3)[nH]n2)CC1 | -5.64% | – |
| CCC(C)NC(=O)CN1C(=O)NC2(CCC(C(C)(C)C)CC2)C1=O (centres undefined) | 12.3% | – |

— PubChem BioAssay AID1347048 (National Center for Advancing Translational Sciences (NCATS), 2019)
